This is part of a sample that, as a whole, favours compounds with a hit. Of some 83,000 tested, about 20% had one in any assay.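 Treatment: one concentration, 48 hours, 96-well format. Scoring: percent growth, with anything below 10 considered active.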 Values without a mark were called inactive. The source made the active and inactive calls.
Tested on: HOP-62 NSCLC
Assay: NCI-60 one-dose screen, 48 h (100 = growth as untreated, 0 = no growth, -100 = all killed)
Details: 10 µM unless noted

| SMILES | growth |
| --- | --- |
| O=[N+]([O-])c1cc2c(cc1Br)-c1ccccc1C2 | 81.4% |
| Clc1ccc(Nc2nc(Nc3ccccc3)nc(Nc3ccc(-c4cc(-c5ccc(Cl)cc5)on4)cc3)n2)cc1 | 75.6% |
| Cc1cc(=O)c2c(C)ccc(C)c2[nH]1 | 104% |
| Cc1cc(=O)[nH]n1-c1cc(Cl)ccc1N | 103% |
| CC(C)OC1=C(Cl)C(=O)c2ccccc2C1=O | 92.1% |
| COc1cccc(C2CC(=O)Nc3cc4c(cc32)OCO4)c1OC (stereo not drawn) | 98.2% |
| COc1ccccc1CNCCCCCCCCCCCCN1C(=O)c2ccc3c4c(ccc(c24)C1=O)C(=O)N(CCCCCCCCCCCCNCc1ccccc1OC)C3=O | 54.5% |
| O=C1C=CC(=O)N1CCCCCCCCCCN1C(=O)C=CC1=O | 88.7% |
| Cc1ccc(N=c2nc3sc4c(C)ccc(C)c4n3c(N)c2C#N)cc1 | 101% |
| COc1cc2nc(SCc3cc(OC)c(OC)c(OC)c3)n(-c3ccccc3OC)c(=O)c2cc1OC | 93.2% |
| Cc1nc2nc(C(F)(F)F)[nH]c2nc1C | 93.2% |
| CC(C)(C)[Si](C)(C)OC1[C@@H](CNC(=O)NC(=O)CCl)O[C@@H](n2cnc3c(N)ncnc32)[C@H]1O[Si](C)(C)C(C)(C)C (stereo partly drawn) | -60.1% (active) |
| Fc1ccccc1Nc1ccc2nnc(-c3ccncc3)n2n1 | 106% |
| NC(=O)c1nc2c([nH]c1=O)CCCC2 | 94.7% |
| CCN1CCN(C(=S)SCC(=O)Nc2nc3ccc(OC)cc3s2)CC1 | 97.2% |
| O=C(NCc1cccnc1)c1ccc([N+](=O)[O-])o1 | -4.75% (active) |
| N#CC1=C(N)Oc2cc(N)ccc2C1c1ccc(F)cc1 (stereo not drawn) | 69.6% |
| O=c1[nH]c(-c2ccncc2)nc2sc3c(c12)CCCCCC3 | 52.2% |
| CC1SC(c2cccc(Oc3ccccc3)c2)N(CCc2cccs2)C1=O (stereo not drawn) | 6.21% (active) |
| COc1ccc(-c2c(-c3cc4c(c(OC)c3OC)OCO4)noc2N)cc1 | 35.7% |

| SMILES | growth |
| --- | --- |
| c1ccc(-c2n(Cc3ccc4ccccc4n3)c3ccccc3[n+]2Cc2ccc3ccccc3n2)cc1 | -1.08% (active) |
| O=S(=O)(Nc1ncccn1)c1ccc(Nc2ccc3nnc(-c4ccncc4)n3n2)cc1 | 104% |
| CC(=O)c1cc(C)c(OC(=O)c2ccccc2)c(C)c1 | 96.8% |
| Oc1ccccc1/C=N/Nc1nc2ccccc2s1 | 49.2% |
| O=C1NC(=S)S/C1=C\c1cccc([N+](=O)[O-])c1 | 114% |
| COCCOC1=C(Cl)C(=O)c2ccccc2C1=O | 45.5% |
| O=C1NC(=O)C(CSc2ccccc2)(c2ccccc2)N1 (stereo not drawn) | 97.3% |
| Clc1ccccc1Nc1ccc2nnc(-c3ccncc3)n2n1 | 112% |
| COc1cc(CNCCCN2C(=O)c3ccc4c5c(ccc(c35)C2=O)C(=O)N(CCCNCc2cc(OC)c(OC)c(OC)c2)C4=O)cc(OC)c1OC | -81.4% (active) |
| O=C1C(OCCOc2ccccc2)=C(OCCOc2ccccc2)C(=O)c2ccccc21 | 56.4% |
| COc1ccc(OC)c(C2C(C#N)=C(N)Oc3cc(O)ccc32)c1 (stereo not drawn) | 97.4% |
| O=C1c2ccccc2C(=O)c2c(Nc3ccc(CCO)cc3)ccc(O)c21 | 107% |
| CCOC(=O)c1c(Cl)c2c(n1Cc1ccc(OC)cc1)-c1oncc1CCC2 | 98.4% |
| Cc1oc2c(c1C(=O)N1CC[C@@H](N)C1)C(=O)c1c(c(O)c3ccccc3c1O)C2=O | 31.9% |
| O=C1c2[nH]cc(CN[C@@H]3CCCN3)c2C(=O)c2c1c(O)c1ccccc1c2O | -100% (active) |
| O=C1C(N2CCOCC2)=Cc2cccc3cccc1c23 | 89% |
| COc1ccc(Cn2c(Br)c3c(c2-c2cc(OC)c(OC)c(OC)c2)CCc2sc(N)nc2-3)cc1 | 41.4% |
| Nc1nc2c(s1)CCc1c-2c(Br)n(Cc2ccccc2)c1Br | 64.9% |
| COC(=O)/C=C1/CCC2C3CCC4=CC(=O)C(Br)CC4(C)C3C(=O)CC12C (stereo not drawn) | 80.6% |

Tested on: NCI-H460 lung
Assay: as above
Details: 10 µM unless noted

| SMILES | growth |
| --- | --- |
| O=[N+]([O-])c1cc2c(cc1Br)-c1ccccc1C2 | 102% |
| Clc1ccc(Nc2nc(Nc3ccccc3)nc(Nc3ccc(-c4cc(-c5ccc(Cl)cc5)on4)cc3)n2)cc1 | 7.19% (active) |
| Cc1cc(=O)c2c(C)ccc(C)c2[nH]1 | 111% |
| Cc1cc(=O)[nH]n1-c1cc(Cl)ccc1N | 113% |
| CC(C)OC1=C(Cl)C(=O)c2ccccc2C1=O | 103% |
| COc1cccc(C2CC(=O)Nc3cc4c(cc32)OCO4)c1OC (stereo not drawn) | 102% |
| COc1ccccc1CNCCCCCCCCCCCCN1C(=O)c2ccc3c4c(ccc(c24)C1=O)C(=O)N(CCCCCCCCCCCCNCc1ccccc1OC)C3=O | 35.5% |
| O=C1C=CC(=O)N1CCCCCCCCCCN1C(=O)C=CC1=O | 96.1% |
| Cc1ccc(N=c2nc3sc4c(C)ccc(C)c4n3c(N)c2C#N)cc1 | 105% |
| COc1cc2nc(SCc3cc(OC)c(OC)c(OC)c3)n(-c3ccccc3OC)c(=O)c2cc1OC | 83.4% |
| Cc1nc2nc(C(F)(F)F)[nH]c2nc1C | 111% |
| CC(C)(C)[Si](C)(C)OC1[C@@H](CNC(=O)NC(=O)CCl)O[C@@H](n2cnc3c(N)ncnc32)[C@H]1O[Si](C)(C)C(C)(C)C (stereo partly drawn) | -82.4% (active) |
| Fc1ccccc1Nc1ccc2nnc(-c3ccncc3)n2n1 | 103% |
| NC(=O)c1nc2c([nH]c1=O)CCCC2 | 115% |
| CCN1CCN(C(=S)SCC(=O)Nc2nc3ccc(OC)cc3s2)CC1 | 113% |
| O=C(NCc1cccnc1)c1ccc([N+](=O)[O-])o1 | -64.3% (active) |
| N#CC1=C(N)Oc2cc(N)ccc2C1c1ccc(F)cc1 (stereo not drawn) | 100% |
| O=c1[nH]c(-c2ccncc2)nc2sc3c(c12)CCCCCC3 | 30.4% |
| CC1SC(c2cccc(Oc3ccccc3)c2)N(CCc2cccs2)C1=O (stereo not drawn) | -64.2% (active) |
| COc1ccc(-c2c(-c3cc4c(c(OC)c3OC)OCO4)noc2N)cc1 | 13.2% |

| SMILES | growth |
| --- | --- |
| c1ccc(-c2n(Cc3ccc4ccccc4n3)c3ccccc3[n+]2Cc2ccc3ccccc3n2)cc1 | 1.2% (active) |
| O=S(=O)(Nc1ncccn1)c1ccc(Nc2ccc3nnc(-c4ccncc4)n3n2)cc1 | 96.4% |
| CC(=O)c1cc(C)c(OC(=O)c2ccccc2)c(C)c1 | 106% |
| Oc1ccccc1/C=N/Nc1nc2ccccc2s1 | 15.7% |
| O=C1NC(=S)S/C1=C\c1cccc([N+](=O)[O-])c1 | 104% |
| COCCOC1=C(Cl)C(=O)c2ccccc2C1=O | 14.3% |
| O=C1NC(=O)C(CSc2ccccc2)(c2ccccc2)N1 (stereo not drawn) | 118% |
| Clc1ccccc1Nc1ccc2nnc(-c3ccncc3)n2n1 | 109% |
| COc1cc(CNCCCN2C(=O)c3ccc4c5c(ccc(c35)C2=O)C(=O)N(CCCNCc2cc(OC)c(OC)c(OC)c2)C4=O)cc(OC)c1OC | -75% (active) |
| O=C1C(OCCOc2ccccc2)=C(OCCOc2ccccc2)C(=O)c2ccccc21 | -26% (active) |
| COc1ccc(OC)c(C2C(C#N)=C(N)Oc3cc(O)ccc32)c1 (stereo not drawn) | 108% |
| O=C1c2ccccc2C(=O)c2c(Nc3ccc(CCO)cc3)ccc(O)c21 | 56% |
| CCOC(=O)c1c(Cl)c2c(n1Cc1ccc(OC)cc1)-c1oncc1CCC2 | 95.1% |
| Cc1oc2c(c1C(=O)N1CC[C@@H](N)C1)C(=O)c1c(c(O)c3ccccc3c1O)C2=O | 2.29% (active) |
| O=C1c2[nH]cc(CN[C@@H]3CCCN3)c2C(=O)c2c1c(O)c1ccccc1c2O | -92.6% (active) |
| O=C1C(N2CCOCC2)=Cc2cccc3cccc1c23 | 93.2% |
| COc1ccc(Cn2c(Br)c3c(c2-c2cc(OC)c(OC)c(OC)c2)CCc2sc(N)nc2-3)cc1 | 7.43% (active) |
| Nc1nc2c(s1)CCc1c-2c(Br)n(Cc2ccccc2)c1Br | 98.2% |
| COC(=O)/C=C1/CCC2C3CCC4=CC(=O)C(Br)CC4(C)C3C(=O)CC12C (stereo not drawn) | 59.3% |
